These results are taken from PubChem BioAssay (Tox21).

The structures appear in SMILES notation. Several values for one entry are separate records, joined by “and”; a condition that tells them apart may be missing. Equal entries are not always repeated. Results filed as inconclusive are left out. A call without a number means that no potency is given here. Activity calls are given as the source filed them. Calls follow the shape of the dose curve; as a rule, active = well fitted cell-killing curve with a large enough effect in the repeat runs; inconclusive = weak or mixed curves, or effect the other way; inactive = no such curve, though single readings can be large or run the other way.
Potency is read from the fitted curve at half-maximal effect.

A short description of the assay: qHTS assay to identify small molecule antagonists of the thyroid receptor (TR) signaling pathway - cell viability counter screen (AID 743064). Also: nearly all actives have a fitted effect of over 50% in size. The note with it: GH3.TRE-Luc viability, CellTiter-Fluor, 24 h; series mostly up to 70.3 µM. The text has this: National Center for Advancing Translational Sciences [NCATS]
NIH Chemical Genomics Center [NCGC]
U.S. Environmental Protection Agency [EPA]
National Institutes of Environmental Health Sciences [NIEHS]
National Toxicology Program [NTP]
U.S. Food and Drug Administration [FDA]
Thyroid receptor (TR), a nuclear hormone receptor, plays an important role in development, proliferation, differentiation, metabolism, brain function, and cardiovascular system. […] To profile the Tox21 10K compound library in TR signaling, a cell-based GH3-TRE-Luc assay (GH3.TRE-Luc cell line, developed by the laboratory of Dr. Albertinka J. Murk, Wageningen University) was used to measure the inhibition of TR. GH3 (rat pituitary tumor) cells stably expressing a TR activity sensor consisting of two TR response elements and a luciferase reporter gene. The cytotoxicity of the Tox21 compound library against the GH3.TRE-Luc cell line was tested in parallel by measuring the cell viability using CellTiter-Fluor assay (Promega, Madison, WI) in the same wells.
Tox21 Assay Protocol Summary:
GH3.TRE-Luc cells were dispensed at 1500 cells/4 uL/well into 1536-well white solid bottom plates using a Multidrop Combi dispenser (Thermo Fisher Scientific Inc., Waltham, MA). After the assay plates were incubated at 37 C for 4 hours, 23 nL of library compound or DMSO controls was transferred to the assay plates by a pintool station (Kalypsys, San Diego, CA), followed by addition of 1 ul of T3 (1 nM, final concentration in the wells) to stimulate TR transactivation. The assay plates were incubated at 37 C for 23.5 h, and then 1 uL of CellTiter-Fluor reagent (Promega, Madision, WI) of measuring cytotoxicity was added to each well using a Bioraptr Flying Reagent Dispenser (FRD) workstation (Beckman Coulter, Indianapolis, IN, USA). The plates were incubated at 37C and 5% CO2 for additional 30 min, and fluorescence intensity was measured by a ViewLux plate reader (PerkinElmer, Shelton, CT).
Background: qHTS replaces the single test concentration by a dilution series.
With `CNC[C@H](O)c1ccc(O)c(O)c1`, the Potency entry is “inactive”.
Next, `CCCCCCCCCCCCCO`: “inactive”; `C[C@]12CC[C@@H]3c4ccc(O)cc4CC[C@H]3[C@@H]1CC[C@@H]2O`: “inactive”; `IC(I)I`: “inactive”.
In the case of `Nc1ccc2c(c1)C(=O)c1ccccc1C2=O` it was “inactive”.
In the case of `CCCCCC1C(=O)CCC1CC(=O)OC` (stereo not given) it was “inactive”.
`Nc1ccc2c(O)cc(S(=O)(=O)O)cc2c1`: the Potency result is “inactive”.
Next, `c1ccc2c(c1)ccc1cc3c(ccc4ccccc43)cc12`: “inactive”.
In the case of `CCC/C=C/C=O` it was “inactive”; in that of `Cc1ccc([N+](=O)[O-])c(C)c1`, “inactive”; in that of `CCC(=O)O[C@H]1[C@H](O[C@@H]2[C@@H](C)[C@H](O[C@H]3C[C@@](C)(OC)[C@@H](O)[C@H](C)O3)[C@@H](C)C(=O)O[C@H](CC)[C@@](C)(O)[C@H](O)[C@@H](C)C(=O)[C@H](C)C[C@@]2(C)O)O[C@H](C)C[C@@H]1N(C)C`, 13.3 µM (active) and 36.1 µM (active).
Next, `Cc1ccc2c(c1)C(=O)OC2=O`: “inactive”; `C=C[C@H]1CN2CC[C@H]1C[C@@H]2[C@@H](O)c1ccnc2ccc(OC)cc12`: “inactive”.
`O=C(O)c1cc(=O)[nH]c(=O)[nH]1`: the Potency entry was “inactive”.
Next, `O=C(O)c1ccc(O)cc1`: “inactive”.
`NCCOCCO`: the Potency entry was “inactive”.
Next, `C=CCCCCCCCCCC`: “inactive”; `CC(=O)O[C@]1(C(C)=O)CC[C@H]2[C@@H]3C=C(C)C4=CC(=O)CC[C@]4(C)[C@H]3CC[C@@]21C`: “inactive”; `C=C[Si](OCCOC)(OCCOC)OCCOC`: “inactive”.
In the case of `CC/C(=C(/CC)c1ccc(O)cc1)c1ccc(O)cc1` it was 54 µM (active) and 54.5 µM (active); in that of `C/C=C/C(=O)N(CC)c1ccccc1C`, “inactive”.
In the case of `CC1(C)C(C=C(Cl)Cl)C1C(=O)OCc1cccc(Oc2ccccc2)c1` (stereo not given) it was “inactive”.
As for `c1ccc2c(c1)ccc1ncccc12`, the Potency result was “inactive”.
`COCCOCCOCCO`: the Potency entry was “inactive”.
Next, `FC(F)(F)C(Cl)Br` (stereo not given): “inactive”.
Next, `CCCCCCCCCCC(CO)CCCCCCCC` (stereo not given): “inactive”; `Cc1ccc(C)c(O)c1`: “inactive”.
For `CCCCCCCC/C=C\CCCCCCCC(=O)O`, the Potency entry was “inactive”.
Next, `Oc1c(Cl)ccc(Cl)c1Cl`: “inactive”; `CC1(C)O[C@@H]2C[C@H]3[C@@H]4C[C@H](F)C5=CC(=O)C=C[C@]5(C)[C@@]4(F)[C@@H](O)C[C@]3(C)[C@]2(C(=O)CO)O1`: “inactive”; `c1ccc2c(c1)[nH]c1ccccc12`: “inactive”.
In the case of `CC(C)[N+](C)(CCOC(=O)C1c2ccccc2Oc2ccccc21)C(C)C` it was “inactive”; in that of `c1ccc2ncccc2c1`, “inactive”; in that of `CC(=O)Oc1ccc(C(c2ccc(OC(C)=O)cc2)c2ccccn2)cc1`, “inactive”.
In the case of `CCOC(=O)C(C)Oc1ccc(Oc2cnc3cc(Cl)ccc3n2)cc1` (stereo not given) it was “inactive”.
On to `CC(=O)OC(C)C`, for which the Potency entry was “inactive”.
Take `O=C(O)COCCN1CCN(C(c2ccccc2)c2ccc(Cl)cc2)CC1` (stereo not given): the Potency result is “inactive”.
For the compound `O=C1OC2(c3ccccc31)c1cc(I)c(O)c(I)c1Oc1c2cc(I)c(O)c1I`, the Potency was 19.4 µM (active) [middle of 4 runs].
Next, `C=CC(C)(O)CCC=C(C)C` (stereo not given): “inactive”.
Turning to `Nc1cc(Cl)c(N)c(Cl)c1`, the Potency result is “inactive”.
